Measured values as given in PubChem BioAssay.

Each compound was assayed on Chordin-like protein 2 (CHRDL2) (assay: compounds binding chordin-like 2 – biochemical, small-molecule microarray, 635 nm fluorescence, primary screen (AID 1126;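 note: printed compound slides probed with Chrdl2 protein at 4 µg/mL for 1 h at 4 C; score merges 667 nm emission intensity with signal to noise over three replicate slides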)). Conditions: fluorescence 635 nm, higher = more signal.

Row | Compound | composite z-score
1 | CC1CC/C=C\[C@H]2OC34C=CCN(C(C)(C)C)C(=O)[C@H]3N(CCCCCCO)C(=O)[C@@H]4C2C(=O)O1 (stereo not given in full) | -1.07
2 | C[C@@]1([C@@H](NC(=O)c2ccccc2)c2ccc(-c3ccccc3)cc2)C[C@H]1C1CCCCC1 | -1.51
3 | COCCCNC(=O)[C@@]1(Cc2ccccc2N=[N+]=[N-])N=C(c2ccc(OCCCO)cc2)O[C@H]1c1ccccc1N=[N+]=[N-] | -0.0927
4 | CCN(CC)c1ccc(N2CC=CC34O[C@@H]5/C=C\CCCOC(=O)C5[C@H]3C(=O)N(CCO)[C@@H]4C2=O)cc1 (stereo not given in full) | -1.39
5 | CC(C)(C)OC(=O)CC[C@]12N=C(c3ccc(OCCCO)cc3)O[C@H]1c1ccccc1N(CCS(=O)(=O)c1ccccc1)C2=O | 0.765
6 | CN1C(=O)C2C=CC(C(O)c3cccs3)N(Nc3ccccc3)C2C1=O (stereo not given) | 0.0907
7 | O=C1O[C@H](c2ccccc2)[C@H](c2ccccc2)N2[C@H]1[C@@H](C(=O)O)[C@]1(C(=O)Nc3ccc(C#CC4=CCCCC4)cc31)[C@H]2c1ccccc1OCCO | 0.401
8 | COc1cc(OC)c(C(O)C2C=CC3C(=O)NC(=O)C3N2Nc2ccc(Cl)cc2Cl)cc1Br (stereo not given) | -1.09
9 | C=CC[C@]1(C(=O)NCCCOC)N=C(c2ccc(OCCCO)cc2)O[C@H]1c1ccccc1N=[N+]=[N-] | -0.0877
10 | Cc1ccc(S[C@]2(C(=O)NCCN3CCOCC3)CC(=O)N(Cc3ccccc3Cl)[C@@H]2c2ccc(CO)cc2)cc1 | -1.2
11 | Cc1ccc(S[C@]2(C(=O)NCC(C)C)CC(=O)N(Cc3cc(C(F)(F)F)cc(C(F)(F)F)c3)[C@@H]2c2ccc(CO)cc2I)cc1 | -1.76
12 | CC(C)[C@@H](CO)NC(=O)[C@H]1[C@@H](c2ccccc2)N(c2ccccc2)O[C@@H]1C | 0.207
13 | C=CCOC(=O)[C@@H]1[C@H]2C(=O)O[C@H](c3ccccc3)[C@H](c3ccccc3)N2[C@H](c2ccc(OCCOC(=O)[C@@H]3C[C@@H]4C(=O)N[C@@H](CCCCN(C)C)C(=O)N4[C@@H]3c3ccc(O)cc3)cc2)[C@@]12C(=O)Nc1ccc(I)cc12 | 1.15
14 | COCCOC(=O)N1C(=O)[C@@]2(c3cc(C#CC4=CCCCC4)ccc31)[C@H](C(=O)Nc1nc3ccccc3s1)[C@H]1C(=O)O[C@H](c3ccccc3)[C@H](c3ccccc3)N1[C@@H]2c1ccccc1OCCO | 0.367
15 | CC(C)N1C(=O)[C@@]2(Cc3ccccc31)c1ccccc1C(=O)N(C1CCCCC1)[C@H]2c1ccc(CO)cc1 | 0.78
16 | O=C1O[C@H](c2ccccc2)[C@H](c2ccccc2)N2[C@H]1[C@@H](C(=O)O)[C@]1(C(=O)Nc3ccc(C#CCCO)cc31)[C@H]2c1ccc(O)cc1 | -0.823
17 | C=CC[C@@]1(C(=O)NCc2ccccc2)N=C(c2ccc(OCCCO)cc2)O[C@@H]1c1ccccc1N=[N+]=[N-] | -0.623
18 | COc1ccc(CCN2C(=O)[C@@]3(c4ccc([N+](=O)[O-])cc4)CC(=O)N(C4CCCCC4)[C@@H]3c3ccc(CO)cc32)cc1 | 0.693

Row | Compound | composite z-score
19 | C=CCOC(=O)[C@@H]1[C@H]2C(=O)O[C@H](c3ccccc3)[C@H](c3ccccc3)N2[C@H](c2ccc(OCCOC(=O)[C@@H]3C[C@@H]4C(=O)N[C@@H](CCCC[N+](C)(C)C)C(=O)N4[C@@H]3c3cccc(OCCO)c3)cc2)[C@@]12C(=O)Nc1ccc(I)cc12 | 1.21
20 | O=C1[C@H]2C=C(Br)[C@H](C[C@@H]2OCCCCO)[C@@]12CO2 | 0.483
21 | O=C(NCc1ccccc1)[C@@]1(Cc2ccccc2)N=C(c2ccc(OCCCO)cc2)O[C@H]1c1ccccc1 | -1.46
22 | CCc1oc(CC[C@@H](CO)NC(=O)NCCn2cc(C3(O)CCCCC3)nn2)c(C(=O)OC)c1C(=O)OC | 0.915
23 | C=C(/C(=C/C[C@@H](OC(C)=O)c1ccc(OCCO)cc1)c1cnc2ccccc2c1)C(C)C | 0.159
24 | COC(=O)[C@@]1(Cc2ccc(F)cc2)[C@H]2c3cc(C(=O)N(C)C)n(Cc4ccc(S(C)(=O)=O)cc4)c3C[C@H]2CN1C(=O)c1ccccc1 | -0.0016
25 | O=C(NCc1ccc(F)cc1)[C@H]1C[C@H]2C(=O)N[C@@H](Cc3ccccc3)C(=O)N2[C@H]1c1ccc(O)cc1 | 0.371
26 | C=CC[C@@]1(C(=O)N(C)C)N=C(c2ccc(OCCCO)cc2)O[C@@H]1c1ccccc1N=[N+]=[N-] | -0.344
27 | C=C(COC)/C(=C/C[C@@H](OC(C)=O)c1ccc(OCCO)cc1)c1cc(C(=O)OC)ccc1OC | 0.784
28 | Cc1ccc(C(C)CC(O)C2C=CC3C(=O)N(C)C(=O)C3N2NC(=O)OC(C)(C)C)o1 (stereo not given) | 0.541
29 | CC(C)C[C@@H]1NC(=O)[C@H]2C[C@@H](C(=O)NCCCCCCN(C)C)[C@@H](c3ccc(O)cc3)N2C1=O | 1.29
30 | CN(C)CCCCCCNC(=O)[C@@H]1C[C@@H]2C(=O)N[C@@H](CCCCN)C(=O)N2[C@@H]1c1cccc(OCCO)c1 | 1.2
31 | [N-]=[N+]=NCc1ccccc1[C@H]1OC(c2ccc(OCCCO)cc2)=N[C@@]1(Cc1ccccc1)C(=O)NCc1ccccc1 | 0.547
32 | CCOC(=O)C[C@H]1[C@H](OC(=O)c2cc3ccccc3oc2=O)[C@@H](NC(=O)C2CCCCC2)c2cc(OCCCO)ccc2N1C(=O)c1ccccc1 | 0.438
33 | [N-]=[N+]=NCc1ccccc1C[C@]1(C(=O)NCC(O)CO)N=C(c2ccc(OCCCO)cc2)O[C@H]1c1ccccc1 (stereo not given in full) | -0.911
34 | CO[C@H]1O[C@H](CO)[C@@H](OC(=O)Nc2ccc(Br)cc2)[C@H](OC(=O)c2cc3ccccc3[nH]2)[C@H]1OC(=O)c1cc2ccccc2[nH]1 | 0.283
35 | CC(CO)N1C(=O)[C@@H]2C3C(=O)OCCC/C=C\[C@H]3OC23C=CCN(c2ccc4ccccc4c2)C(=O)[C@@H]13 (stereo not given in full) | -0.535
